Where a name gives a salt, the structure may show the parent alone.
Tested on: Drosophila S2 cl14 SmoIP sensor cells
Assay: normalized SmoIP GFP fluorescence (untreated unstimulated = 0%, untreated Hh-stimulated = 100%); higher = more Smo activation sensor fluorescence
Settings: compound concentration: 2 uM, 24 h
[1] = stimulation: Hh conditioned medium (+Hh)
[2] = stimulation: mock conditioned medium (-Hh)
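Also: flow cytometry read-out as median GFP intensity of gated cells, compounds added 30 min before Hh-conditioned or mock medium, mock-treated cells serving as unstimulated baseline.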

Structure (SMILES)	normalized SmoIP GFP fluorescence [1] [%]	normalized SmoIP GFP fluorescence [2] [%]
COc1ccc2[nH]c([S+]([O-])Cc3ncc(C)c(OC)c3C)nc2c1 (stereo not given) [Omeprazole]	97	–
COC(=O)C1=C(C#N)NC(C)=C(C(=O)OC(C)C)C1c1cccc([N+](=O)[O-])c1 (stereo not given) [nilvadipine-arc029]	110	-17
CCN(CC)CCNC(=O)c1c(C)[nH]c(/C=C2\C(=O)Nc3ccc(F)cc32)c1C [Sunitinib-Malate-(Sutent)]	182	90.8
Cc1ccc(C(=O)Nc2ccc(CN3CCN(C)CC3)c(C(F)(F)F)c2)cc1C#Cc1cnc2cccnn12	128	11.3
CC(=O)O[C@]1(C(C)=O)CC[C@H]2[C@@H]3C=C(Cl)C4=CC(=O)[C@@H]5C[C@@H]5[C@]4(C)[C@H]3CC[C@@]21C [cyproterone-acetate]	142	-6.79
c1cncc(CN2CCC(n3ncc4c(N5CCOCC5)nc(-c5ccc6[nH]ccc6c5)nc43)CC2)c1	104	-4.53
CC(C)(C)NC[C@H](O)COc1nsnc1N1CCOCC1 [timolol-maleate]	111	-1.51
CCc1cc2c(cc1N1CCC(N3CCOCC3)CC1)C(C)(C)c1[nH]c3cc(C#N)ccc3c1C2=O	148	8.36
Cc1ccc(C(=O)Nc2ccc(CN3CCN(C)CC3)c(C(F)(F)F)c2)cc1C#Cc1cnc2[nH]ncc2c1	104	3.88
NC(=O)Nc1sc(-c2ccc(F)cc2)cc1C(N)=O [tpca-1]	106	-3.79
Cc1cnc(NC(=O)Nc2cc(Br)c(C)cc2OC[C@@H]2CNCCO2)cn1	112	-14.5
C/C(=N\NC(=S)N1CCC1)c1ccccn1	207	30.1
CS(=O)(=O)N1CCc2c(-c3cnc(N)nc3)nc(N3CCOCC3)nc21	134	-15.8
O=C(O)Cc1cccc(OCCCN(Cc2cccc(C(F)(F)F)c2Cl)CC(c2ccccc2)c2ccccc2)c1	130	-0.116
Cc1cc(F)c(Nc2ncnc3cc(OCc4ccccc4)ccc23)cc1O	104	-3.39
CN1CCN(c2ccc3nc(-c4c(N)c5c(F)cccc5[nH]c4=O)[nH]c3c2)CC1 [dovitinib]	240	72.9
C=CC(=O)Nc1cccc(Oc2nc(Nc3ccc(N4CCN(C)CC4)cc3OC)ncc2Cl)c1	96.5	19.1
CCOc1cc2ncc(C#N)c(Nc3ccc(F)c(Cl)c3)c2cc1NC(=O)/C=C/CN(C)C [Pelitinib]	197	9.86
CN(c1ncccc1CNc1nc(Nc2ccc3c(c2)CC(=O)N3)ncc1C(F)(F)F)S(C)(=O)=O	196	39.3
N=C(N)NC(=N)NCCc1ccccc1 [Phenformin-hydrochloride]	151	-9.04
Nc1nnc(-c2cccc(Cl)c2Cl)c(N)n1 [lamotrigine]	101	-3.5
CNC(=O)[C@H](Cc1ccccc1)NC(=O)[C@H](CC(C)C)[C@H](CSc1cccs1)C(=O)NO	94.8	-2.48
Nc1ccc2ncnc(NCCc3ccc(Oc4ccccc4)cc3)c2c1	45.5	39.1
O=C1NC(=O)C(c2ccccc2[N+](=O)[O-])=C1Nc1ccc(O)c(Cl)c1	153	-16.1
Nc1cccc2c1CN(C1CCC(=O)NC1=O)C2=O (stereo not given) [Lenalidomide]	115	28.7

Structure (SMILES)	normalized SmoIP GFP fluorescence [1] [%]	normalized SmoIP GFP fluorescence [2] [%]
c1ccc2c(c1)CCCC2C1=NCCN1 (stereo not given) [tetrahydrozoline-hcl]	115	-0.491
Cc1ccc(C(=O)Cn2c3c(sc2=N)CCCC3)cc1 [pifithrin-alpha]	98.6	-1
CC(C)(Oc1ccc(C2CC2(Cl)Cl)cc1)C(=O)O (stereo not given) [ciprofibrate]	108	-5.35
O=C(/C=C\n1cnc(-c2cc(C(F)(F)F)cc(C(F)(F)F)c2)n1)N1CC(F)(F)C1	118	-0.264
C1=C/COCc2cc(ccc2OCCN2CCCC2)Nc2nccc(n2)-c2cccc(c2)COC/1 [pacritinib-sb1518]	114	1.72
CNC(=O)c1cc(Oc2ccc(NC(=O)Nc3ccc(Cl)c(C(F)(F)F)c3)cc2)ccn1 [sorafenib]	107	9.54
CN1C2CCC1CC(OC(=O)C(O)c1ccccc1)C2 (stereo not given) [homatropine-bromide]	102	-4.81
CCn1cc(-c2ccnc3[nH]c(-c4cccc(CN(C)C)c4)cc23)c(-c2ccc(NC(=O)N(C)C)cc2)n1	173	-0.747
O=C1c2ccccc2C(=O)c2c1ccc(O)c2O [Alizarin]	141	-7.96
C=CC(=O)Nc1cccc(Nc2nc(Nc3ccc(Oc4ccnc(C(=O)NC)c4)cc3)ncc2F)c1	116	-1.23
CCOC(=O)c1ccc(N2NC(=O)C(=Cc3ccc([N+](=O)[O-])o3)C2=O)cc1	119	8.94
CN1CCc2nc(C(=O)N[C@@H]3C[C@@H](C(=O)N(C)C)CC[C@@H]3NC(=O)C(=O)Nc3ccc(Cl)cn3)sc2C1 [edoxaban]	106	-1.34
NC(=O)c1ccc(N(C(N)=O)c2c(F)cccc2F)nc1-c1ccc(F)cc1F	103	-3.5
C=CCc1ccc(O)c(-c2ccc(O)c(CC=C)c2)c1 [Honokiol]	104	-9.22
C[C@@H](Oc1cc(-n2cnc3ccc(CN4CCN(C)CC4)cc32)sc1C(N)=O)c1ccccc1C(F)(F)F	113	17.7
CCOC(=O)[C@H](CCc1ccccc1)N[C@@H](C)C(=O)N1CCC[C@H]1C(=O)O [Enalapril-maleate(Vasotec)]	97.8	-15.1
O=C(NC[C@H](O)CO)c1ccncc1Nc1ccc(I)cc1F	182	46.7
Cc1cc(C2CCCCC2)n(O)c(=O)c1 [ciclopirox-ethanolamine]	101	-0.264
Cc1ccc(=O)n(-c2ccccc2)c1 [pirfenidone]	107	-3.16
O=C(Cc1ccc(-c2ccc(OCCN3CCOCC3)cc2)cn1)NCc1ccccc1	108	23.9
O=C(NCCN1CCOCC1)c1ccc(Cl)cc1 [moclobemide]	108	-3.05
Nc1ccccc1NC(=O)c1ccc(CNC(=O)OCc2cccnc2)cc1	203	6.74
C[C@H](NC(=O)/C(C#N)=C/c1cccc(Br)n1)c1ccccc1	86.1	8.14
NC(N)=N/N=C/c1c(Cl)cccc1Cl [guanabenz-wy-8678-acetate]	112	-4.7
Nc1nccc(Oc2ccc(NC(=O)c3c[nH]cc(-c4ccc(F)cc4)c3=O)cc2F)c1Cl	88.3	-6.34

Structure (SMILES)	normalized SmoIP GFP fluorescence [1] [%]	normalized SmoIP GFP fluorescence [2] [%]
COC(=O)N1CCN(Cc2cccc(NC(=O)Nc3ccc(C)nc3)c2F)CC1	125	-11.4
CO[C@H]1C[C@@H]2CC[C@@H](C)[C@@](O)(O2)C(=O)C(=O)N2CCCC[C@H]2C(=O)O[C@H]([C@H](C)C[C@@H]2CC[C@@H](OP(C)(C)=O)[C@H](OC)C2)CC(=O)[C@H](C)/C=C(\C)[C@@H](O)[C@@H](OC)C(=O)[C@H](C)C[C@H](C)/C=C/C=C/C=C/1C [Deforolimus]	23.8	-8.56
COCC(=O)NC/C=C/c1ccc2ncnc(Nc3ccc(Oc4ccc(C)nc4)c(C)c3)c2c1	71.1	2.43
c1ccc(CC2=NCCN2)cc1 [tolazoline-hcl]	103	-1.74
FC(F)(F)c1ccc(/C=C/c2nc(COc3ccc(CCCCn4ccnn4)cc3)co2)cc1 [Mubritinib-TAK-165]	149	-0.747
Nc1nc(CC(=O)Nc2ccc(CCNC[C@H](O)c3ccccc3)cc2)cs1 [mirabegron-ym178]	108	-5.15
CN(C)Cc1ccc(S(=O)(=O)n2ccc(/C=C/C(=O)NO)c2)cc1 [resminostat-ras2410]	140	-5.8
COc1ccc(C2CNC(=O)C2)cc1OC1CCCC1 (stereo not given) [Rolipram]	92.5	-1.88
COC(=O)[C@]12CCC(C)(C)C[C@H]1[C@H]1C(=O)C=C3[C@@]4(C)C=C(C#N)C(=O)C(C)(C)[C@@H]4CC[C@@]3(C)[C@]1(C)CC2 [bardoxolone-methyl]	102	0.986
COc1ccc(-c2nc3ccc(C4=NNC(=O)CC4C)cc3[nH]2)cc1 (stereo not given) [Pimobendan(Vetmedin)]	104	4.8
Cc1cc(Nc2cc(N3CCN(C)CC3)nc(/C=C/c3ccccc3)n2)n[nH]1	136	23.8
O=C1C(=O)N(Cc2ccc(Cl)c(Cl)c2)c2ccccc21 [apoptosis-activator-2]	103	-2.82
CC(=O)Nc1ccc(C(=O)Nc2ccccc2N)cc1 [ci994-tacedinaline]	129	-4.13
O=C(NS(=O)(=O)c1ccc(Br)s1)c1ccc(Cl)cc1Cl [tasisulam]	104	-4.01
Cn1c(=O)c2[nH]cnc2n(C)c1=O [Aminophylline(Truphylline)]	98.8	-6.51
CN(C)C(=O)Nc1cccc(-c2ccc(N(C)C)cc2)c1 [atglistatin]	130	18.1
Cc1cnc(Nc2ccc(OCCN3CCCC3)cc2)nc1Nc1cccc(S(=O)(=O)NC(C)(C)C)c1	173	8.54
CN(C)CCC[C@@]1(c2ccc(F)cc2)OCc2cc(C#N)ccc21 [escitalopram-oxalate]	107	-1.12
O=S(=O)(c1cccc2cnccc12)N1CCCNCC1 [Fasudil-HCl(HA-1077)]	97	-3.93
CN(C[C@@H]1COCCO1)S(=O)(=O)Nc1ccc2ccc3ncc(-c4cnn(C)c4)cc3c(=O)c2c1	79.1	16.3
CNCC[C@@H](Oc1ccccc1C)c1ccccc1 [atomoxetine-hydrochloride]	104	-0.264
Oc1c2ccccc2c2c3c(cccc13)N=N2	121	66
OCc1ccc(-c2ccc(-c3ccc(CO)s3)o2)s1	111	-2.08

From the supplement of paper PMC5662767
